Laboratory results taken from PubChem BioAssay (NCATS).
Records with an inconclusive call do not appear. Entries that show only a call come without a potency. Calls of active or inactive are those of the source. Calls follow the shape of the dose curve; as a rule, active = well fitted inhibition curve with a large enough effect; inconclusive = small, poorly fitted or top-dose-only effect; inactive = flat fitted curve, though single readings scatter.

tested on: HACAT; assay: qHTS assay to identify novel small-molecules to repurpose for Merkel cell carcinoma treatment (AID 1296009); conditions: MCC and control cell lines, CellTiter-Glo viability, 72 h; at 44.8 µM (top of the series) unless noted; also: nearly all actives have a fitted effect of over 60% in size
In short: (§1)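 Viability readout: ATP luminescence (CellTiter-Glo) after 72 hr drug exposure at 37 degree celsius. Dose-response format was 8 points for NPC and 11 points for MIPE; data normalized to in-plate controls.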

| SMILES | outcome |
| --- | --- |
| CC(C)C1=CC2=CCC3[C@](C)(CCC[C@@]3(C)C(=O)O)C2CC1O (some centres not stated) | inactive |
| C[C@@H]1O[C@@H](O[C@H]2[C@H](O)[C@@H](C(=O)O)O[C@@H](O[C@H]3CC[C@@]4(C)C(CC[C@]5(C)C4CC=C4C6CC(C)(C)CC[C@]6(C(=O)O)CC[C@]45C)C3(C)C)[C@@H]2O[C@@H]2O[C@H](CO)[C@@H](O)[C@H](O)[C@H]2O)[C@H](O)[C@H](O)[C@H]1O (some centres not stated) | inactive [at 9.27 µM] |
| O=S(=O)(NC1CCNCC1)c1cc(S(=O)(=O)c2ccccc2)ccc1C(F)(F)F | inactive |
| CC(=O)O[C@H]1[C@H](C)[C@@H](O)[C@H]2[C@@H]1C=C(C(=O)O)[C@H]1C[C@@H]3[C@H]([C@H]21)[C@H]1C(=O)O[C@@H]2CC[C@@]3(C)O[C@]1(O)[C@@H]2C | inactive [at 17.4 µM] |
| C/C=C(\C)C(=O)O[C@H]1[C@H](O)[C@]2(COC(C)=O)[C@H](O)C[C@]3(C)C(=CCC4[C@@]5(C)CC[C@H](O[C@@H]6O[C@H](C(=O)O)[C@@H](O[C@@H]7O[C@H](CO)[C@@H](O)[C@H](O)[C@H]7O)[C@H](O)[C@H]6O[C@@H]6O[C@H](CO)[C@@H](O)[C@H](O)[C@H]6O)[C@](C)(CO)C5CC[C@]43C)[C@@H]2CC1(C)C (some centres not stated) | inactive [at 9.27 µM] |
| COc1cc(C2Oc3c(OC)cc(CCCO[C@@H]4O[C@H](CO)[C@@H](O)[C@H](O)[C@H]4O)cc3C2CO)ccc1O (some centres not stated) | inactive [at 17.4 µM] |
| CC1=C(C)C(=O)OC(C(C)C2C(O)CC3C4C5OC5C5(O)CC(OC6OC(CO)C(O)C(O)C6O)CC(O)C5(C)C4CCC32C)C1 (configuration not stated) | inactive [at 17.4 µM] |
| CC(C)c1cc2c(c(O)c1O[C@@H]1O[C@H](CO)[C@@H](O)[C@H](O)[C@H]1O)CC1(O)CCC(O)C(C)(C)C1CC2 (some centres not stated) | inactive [at 17.4 µM] |

tested on: HEK293T; assay: as above; conditions: MCC and control cell lines, CellTiter-Glo viability, 72 h; series mostly up to 44.8 µM
In short: as §1

| SMILES | outcome | Potency |
| --- | --- | --- |
| CC1(C)C[C@H]2C3=CCC4[C@@]5(C)CC[C@H](O[C@H]6O[C@H](C(=O)O)[C@@H](O)[C@H](O)[C@H]6O[C@H]6O[C@H](CO)[C@@H](O)[C@H](O)[C@H]6O[C@@H]6O[C@H](CO)[C@@H](O)[C@H](O)[C@H]6O)[C@](C)(CO)C5CC[C@@]4(C)[C@]3(C)CC[C@@]2(C)[C@H](O[C@@H]2OC[C@H](O)[C@H](OC3O[C@H](CO)[C@@H](O)[C@H](O)[C@H]3O)[C@H]2O)[C@@H]1O (some centres not stated) | inactive [at 9.27 µM] | – |
| COc1cc(C[C@H]2COC(=O)[C@@H]2Cc2ccc(O)c(OC)c2)ccc1O | – | inactive |
| O=C(OCc1cccc(O)c1O[C@@H]1O[C@H](CO)[C@@H](O)[C@H](O)[C@H]1O)C1(O)C(=O)C2C=CC1C1C=CC(=O)C(O)(C(=O)OCc3cccc(O)c3O[C@@H]3O[C@H](CO)[C@@H](O)[C@H](O)[C@H]3O)C21 (some centres not stated) | inactive [at 9.27 µM] | – |
| CC(=O)NC(CCC(=O)O)C(=O)NCCc1ccc(O)cc1 (configuration not stated) | – | inactive |
| CC(=O)O[C@@H]1C[C@]2(C)[C@@]3(CCC4[C@@]5(C)CC[C@H](O[C@@H]6O[C@H](C(=O)O)[C@@H](O)[C@H](O[C@@H]7O[C@H](CO)[C@H](O)[C@H](O)[C@H]7O[C@@H]7O[C@@H](C)[C@H](O)[C@@H](O)[C@H]7O[C@@H]7OC[C@](O)(CO)[C@H]7O)[C@H]6O[C@@H]6O[C@H](CO)[C@H](O)[C@H](O)[C@H]6O)C(C)(C)C5CC[C@]42C)O[C@@H](O)[C@]12C3CC(C)(C)[C@@H](OC(=O)/C=C/c1ccc(O)c(O)c1)[C@@H]2OC(=O)/C=C/c1ccccc1 (some centres not stated) | inactive [at 9.27 µM] | – |
| CC1CCC2C(C)(C)CC(C)(CO)C2(O)C1C(=O)O (configuration not stated) | – | inactive |
| C=C1C[C@@]23CC[C@@H]4[C@](C)(C(=O)O)CCC[C@@]4(C)C2=CC[C@H]1C3 | – | inactive |
| CCOc1nc2cccc(C(=O)O)c2n1Cc1ccc(-c2ccccc2-c2noc(=O)[nH]2)cc1 | – | inactive |
| C/C=C(\C)C(=O)OC[C@H]1O[C@H](O[C@H]2O[C@H](CO)[C@@H](OC(=O)/C(C)=C/C)[C@H](O)[C@H]2O[C@@H]2O[C@H](CO)[C@@H](O)[C@H](O)[C@H]2O)[C@H](O[C@@H]2O[C@H](CO)[C@@H](O)[C@H](O)[C@H]2O)[C@@H](O)[C@@H]1O | inactive [at 9.27 µM] | – |
| CCNC(=O)CCC/C=C\C[C@@H]1[C@@H](/C=C/C(O)CCc2ccccc2)[C@@H](O)C[C@@H]1O (some centres not stated) | – | inactive |
| C=C(C)C(=O)O[C@H]1C[C@@](C)(OC(C)=O)[C@@]2(O)CC[C@@](C)(O)[C@H](OC(C)=O)[C@@]23OC(=O)C(COC)=C13 | – | inactive |
| CC(=O)O[C@@H]1[C@H]2[C@@H](OC(=O)c3ccccc3)[C@@H](C)C[C@]2(O)[C@H](OC(C)=O)[C@@]2(C)[C@@H]3CC(C)(C)C(=O)[C@]3(OC(C)=O)C[C@@]12C | – | inactive |
| C=CC(C)(CC/C=C(\C)CC/C=C(\C)CC(O)/C=C(\C)C(=O)O)O[C@@H]1O[C@H](CO)[C@@H](O)[C@H](O)[C@H]1O[C@@H]1O[C@H](CO)[C@@H](O)[C@H](O)[C@H]1O (some centres not stated) | – | inactive |
| C/C=C(\C)C(=O)O[C@@H](C)[C@H]1CC[C@]2(O)C3CCC4C[C@@H](OC5CC(OC)C(OC6CC(OC)C(OC7CC(OC)C(OC8OC(C)C(OC9OC(CO)C(O)C(O)C9O)C(OC)C8O)C(C)O7)C(C)O6)C(C)O5)CC[C@]4(C)C3[C@H](O)[C@@H](O)[C@]12C (some centres not stated) | inactive [at 9.27 µM] | – |
| CC1(C)CC(=O)N(CCCCN2CCN(c3ncccn3)CC2)C(=O)C1 | – | inactive |
| C[C@@H]1CC[C@]2(C(=O)O)CC[C@]3(C)C(=CCC4[C@]5(C)C(CC[C@]43C)C(C)(C)[C@@H](O)[C@H](O)[C@@H]5O)C2[C@]1(C)O (some centres not stated) | – | inactive |
| O=C(COc1ccc(Cl)cc1)NC1CCC(NC(=O)COc2ccc(Cl)cc2)CC1 (configuration not stated) | – | inactive |
| O=C(O)CCc1cccc(O[C@@H]2O[C@H](CO)[C@@H](O)[C@H](O)[C@H]2O)c1O | – | inactive |
| OC[C@H]1O[C@@H](OC(CCCCc2ccc(O)cc2)CCc2ccc(O)cc2)[C@H](O[C@@H]2OC[C@](O)(CO)[C@H]2O)[C@@H](O)[C@@H]1O (some centres not stated) | – | inactive |
| COc1cc2c(cc1OC)CN(C(=O)[C@@H](NCc1ccncc1)C(C)(C)C)CC2 | – | inactive |

| SMILES | outcome | Potency |
| --- | --- | --- |
| COc1ccc(/C=C/C(=O)O[C@@H]2[C@@H](O)[C@H](C)O[C@@H](OC3C4C=COC(O[C@@H]5O[C@H](CO)[C@@H](O)[C@H](O)[C@H]5O)C4C4(CO)OC34)[C@@H]2O)cc1OC (some centres not stated) | – | inactive |
| CC(=O)OCC1=C[C@H](O)[C@@H]2C(C(=O)O)=CO[C@@H](O[C@@H]3O[C@H](CO)[C@@H](O)[C@H](O)[C@H]3O)[C@H]12 | – | inactive |
| COC(=O)[C@@]1(O)C=CC[C@@H]2[C@@]3(C)C[C@@H](c4ccoc4)OC(=O)[C@H]3CC[C@]21C | – | inactive |
| O=C(NCC(=O)N1CC[C@H](NC2CCC(O)(c3ccc(-c4ncccn4)cn3)CC2)C1)c1cccc(C(F)(F)F)c1 (some centres not stated) | – | inactive |
| CC1=CC(=O)C2C(C)(C)CCCC2(C)C12CCC1(COC(=O)C1)O2 (configuration not stated) | – | inactive |
| CC(C)(O)C1CCC2(C)C3C(O)C4C(C13)C42CO (configuration not stated) | – | inactive |
| C[C@@H]1CC[C@]2(C)C(C[C@@H](O)[C@H](O)[C@]23CO3)[C@@]1(C)CCc1ccoc1 (some centres not stated) | – | inactive |
| O=C(O)C[C@H]1CCC(=O)[C@@H]1C/C=C\CCOC1OC(CO)C(O)C(O)C1O (some centres not stated) | – | inactive |
| C=CCc1ccc(O[C@@H]2O[C@H](CO)[C@@H](O)[C@H](O)[C@H]2O)c(OC)c1 | – | inactive |
| CC1OC(OC2C(O)C(C(=O)O)OC(OC3CCC4(C)C(CCC5(C)C4C=CC4=C6CC(C)(C)CC(O)C6(C)CCC45C)C3(C)C)C2OC2OCC(O)C(O)C2O)C(O)C(O)C1O (configuration not stated) | inactive [at 9.27 µM] | – |
| C[C@H]1[C@H](C)CC[C@]2(C(=O)O)CC[C@]3(C)C(=CC[C@@H]4[C@@]5(C)C[C@@H](O)[C@H](O)[C@@](C)(CO)[C@@H]5CC[C@]43C)[C@H]12 | – | inactive |
| CC(C)C1=CC2=CCC3[C@](C)(CCC[C@@]3(C)C(=O)O)C2CC1O (some centres not stated) | – | inactive |
| C[C@@H]1O[C@@H](O[C@H]2[C@H](O)[C@@H](C(=O)O)O[C@@H](O[C@H]3CC[C@@]4(C)C(CC[C@]5(C)C4CC=C4C6CC(C)(C)CC[C@]6(C(=O)O)CC[C@]45C)C3(C)C)[C@@H]2O[C@@H]2O[C@H](CO)[C@@H](O)[C@H](O)[C@H]2O)[C@H](O)[C@H](O)[C@H]1O (some centres not stated) | inactive [at 9.27 µM] | – |
| O=S(=O)(NC1CCNCC1)c1cc(S(=O)(=O)c2ccccc2)ccc1C(F)(F)F | – | inactive |
| CC(=O)O[C@H]1[C@H](C)[C@@H](O)[C@H]2[C@@H]1C=C(C(=O)O)[C@H]1C[C@@H]3[C@H]([C@H]21)[C@H]1C(=O)O[C@@H]2CC[C@@]3(C)O[C@]1(O)[C@@H]2C | – | inactive |
| C/C=C(\C)C(=O)O[C@H]1[C@H](O)[C@]2(COC(C)=O)[C@H](O)C[C@]3(C)C(=CCC4[C@@]5(C)CC[C@H](O[C@@H]6O[C@H](C(=O)O)[C@@H](O[C@@H]7O[C@H](CO)[C@@H](O)[C@H](O)[C@H]7O)[C@H](O)[C@H]6O[C@@H]6O[C@H](CO)[C@@H](O)[C@H](O)[C@H]6O)[C@](C)(CO)C5CC[C@]43C)[C@@H]2CC1(C)C (some centres not stated) | inactive [at 9.27 µM] | – |
| COc1cc(C2Oc3c(OC)cc(CCCO[C@@H]4O[C@H](CO)[C@@H](O)[C@H](O)[C@H]4O)cc3C2CO)ccc1O (some centres not stated) | – | inactive |
| CC1=C(C)C(=O)OC(C(C)C2C(O)CC3C4C5OC5C5(O)CC(OC6OC(CO)C(O)C(O)C6O)CC(O)C5(C)C4CCC32C)C1 (configuration not stated) | – | inactive |
| CC(C)c1cc2c(c(O)c1O[C@@H]1O[C@H](CO)[C@@H](O)[C@H](O)[C@H]1O)CC1(O)CCC(O)C(C)(C)C1CC2 (some centres not stated) | – | inactive |
